Experimental data from PubChem BioAssay (NCI).
About 83,000 compounds went through this panel and 20% of them were active in at least one assay; those are over-represented in the sample as a whole.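 The endpoint reported here, percent growth, reads 100 for growth as untreated, 0 for no net growth and -100 for all cells dead.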 Activity calls are given as the source filed them. Rule for the calls: active = growth percent below 10; inactive = the rest.

Assays:
Assay in all cases: NCI-60 one-dose screen, 48 h (100 = growth as untreated, 0 = no growth, -100 = all killed)
Settings in all cases: 10 µM unless noted
SK-MEL-2 melanoma = tested on: SK-MEL-2 melanoma
SN12C renal = tested on: SN12C renal
UO-31 renal = tested on: UO-31 renal
TK-10 renal = tested on: TK-10 renal
ACHN renal = tested on: ACHN renal
A498 renal = tested on: A498 renal
CCRF-CEM leukemia = tested on: CCRF-CEM leukemia
MOLT-4 leukemia = tested on: MOLT-4 leukemia
SR leukemia = tested on: SR leukemia
RPMI-8226 leukemia = tested on: RPMI-8226 leukemia
OVCAR-8 ovarian = tested on: OVCAR-8 ovarian
OVCAR-5 ovarian = tested on: OVCAR-5 ovarian
SK-OV-3 ovarian = tested on: SK-OV-3 ovarian
IGROV1 ovarian = tested on: IGROV1 ovarian
OVCAR-3 ovarian = tested on: OVCAR-3 ovarian
HS 578T breast = tested on: HS 578T breast
NCI/ADR-RES ovarian = tested on: NCI/ADR-RES ovarian
CAKI-1 renal = tested on: CAKI-1 renal
OVCAR-4 ovarian = tested on: OVCAR-4 ovarian
EKVX NSCLC = tested on: EKVX NSCLC

Measured: growth

Cc1ccc(Nc2c(C(N)=O)cnc3ccc(S(=O)(=O)Nc4cc(C)on4)cc23)cc1
inactive: SK-MEL-2 melanoma 109% | SN12C renal 97.9% | UO-31 renal 78.2% | TK-10 renal 118% | ACHN renal 89.2% | A498 renal 88.8% | CCRF-CEM leukemia 100% | MOLT-4 leukemia 101% | SR leukemia 101% | RPMI-8226 leukemia 103% | OVCAR-8 ovarian 97.9% | OVCAR-5 ovarian 99.5% | SK-OV-3 ovarian 107% | IGROV1 ovarian 101% | OVCAR-3 ovarian 103% | HS 578T breast 104% | NCI/ADR-RES ovarian 101%

NC(Cc1ccc(O)cc1)C(=O)N/N=C/c1ccccc1O (centres undefined)
inactive: SN12C renal 114% | UO-31 renal 74.6% | TK-10 renal 98% | ACHN renal 116% | CAKI-1 renal 107% | A498 renal 103% | CCRF-CEM leukemia 81.2% | MOLT-4 leukemia 75.6% | SR leukemia 82.5% | RPMI-8226 leukemia 103% | OVCAR-8 ovarian 96.2% | OVCAR-5 ovarian 110% | OVCAR-4 ovarian 90.1% | IGROV1 ovarian 92.8% | OVCAR-3 ovarian 103% | HS 578T breast 107% | NCI/ADR-RES ovarian 102%

c1ccc(C2Cc3ccccc3C2=NC2CCCCC2)cc1 (centres undefined)
inactive: SK-MEL-2 melanoma 93.5% | UO-31 renal 89.5% | TK-10 renal 103% | ACHN renal 97% | A498 renal 97.9% | CCRF-CEM leukemia 94.8% | MOLT-4 leukemia 102% | SR leukemia 91.1% | RPMI-8226 leukemia 100% | OVCAR-5 ovarian 90.8% | OVCAR-4 ovarian 102% | SK-OV-3 ovarian 110% | IGROV1 ovarian 112% | OVCAR-3 ovarian 121% | HS 578T breast 113% | NCI/ADR-RES ovarian 113%

CC(C)=CCC/C(C)=C/CC/C(C)=C/CSC[C@H](NC(=O)CCCCCN1CCN(C)CC1)C(=O)NC1CCCCCC1
active: SR leukemia -20.1%
inactive: SK-MEL-2 melanoma 88.2% | SN12C renal 87.4% | UO-31 renal 56% | TK-10 renal 94.2% | ACHN renal 66% | A498 renal 77.3% | CCRF-CEM leukemia 19.9% | MOLT-4 leukemia 38.4% | RPMI-8226 leukemia 51.8% | OVCAR-5 ovarian 68.7% | SK-OV-3 ovarian 96.4% | IGROV1 ovarian 69.8% | OVCAR-3 ovarian 76.6% | HS 578T breast 76.2% | NCI/ADR-RES ovarian 72.3%

C/C(=N\Nc1cc(C)c2ccccc2n1)c1ccccn1
inactive: SN12C renal 18.2% | A498 renal 19.2% | OVCAR-5 ovarian 20.6% | SK-OV-3 ovarian 22.3% | HS 578T breast 35.6%
active: UO-31 renal -86% | TK-10 renal -12.9% | CAKI-1 renal -15.1% | CCRF-CEM leukemia -20.2% | MOLT-4 leukemia -18.7% | SR leukemia 1.94% | RPMI-8226 leukemia -24% | OVCAR-8 ovarian -23.3% | OVCAR-4 ovarian -8.85% | IGROV1 ovarian -26.7% | OVCAR-3 ovarian -0.251% | NCI/ADR-RES ovarian -8.13%

O=C1C(Cl)=C(Nc2ccc(S(=O)(=O)c3ccc(NC4=C(Cl)C(=O)c5ccccc5C4=O)cc3)cc2)C(=O)c2ccccc21
inactive: EKVX NSCLC 59.1% | SN12C renal 56.2% | A498 renal 66.2% | CCRF-CEM leukemia 21.1% | MOLT-4 leukemia 19% | OVCAR-5 ovarian 100% | SK-OV-3 ovarian 78.9% | NCI/ADR-RES ovarian 43.6%
active: UO-31 renal -62.4% | TK-10 renal -58.7% | ACHN renal -7.78% | CAKI-1 renal -21.3% | RPMI-8226 leukemia 5.2% | OVCAR-8 ovarian -61.8% | OVCAR-4 ovarian -84.9% | IGROV1 ovarian -18.5% | OVCAR-3 ovarian -98.4%

O=c1c(CNc2ccc(S(=O)(=O)Nc3ncccn3)cc2)coc2ccccc12
inactive: SK-MEL-2 melanoma 95.9% | SN12C renal 90.1% | UO-31 renal 74.9% | TK-10 renal 106% | CAKI-1 renal 130% | A498 renal 102% | SR leukemia 100% | RPMI-8226 leukemia 73.1% | OVCAR-5 ovarian 96.3% | OVCAR-4 ovarian 104% | SK-OV-3 ovarian 98.7% | IGROV1 ovarian 95.2% | OVCAR-3 ovarian 111% | HS 578T breast 102% | NCI/ADR-RES ovarian 104%

Cc1[c-]onc1C.Cc1[c-]onc1C.[Ag].[Ag].[NH-]S(=O)(=O)c1ccc(N=Nc2cc(N=Nc3ccc(S([NH-])(=O)=O)cc3)c3c(NC(=O)C(Cl)Cl)cccc3c2OC(=O)C(Cl)Cl)cc1
inactive: SN12C renal 94.1% | UO-31 renal 71.4% | TK-10 renal 133% | ACHN renal 58% | CAKI-1 renal 68.5% | A498 renal 98.6% | CCRF-CEM leukemia 11% | MOLT-4 leukemia 81.8% | SR leukemia 81.4% | RPMI-8226 leukemia 80.4% | OVCAR-8 ovarian 69.1% | OVCAR-5 ovarian 125% | OVCAR-4 ovarian 93.9% | SK-OV-3 ovarian 111% | IGROV1 ovarian 73% | OVCAR-3 ovarian 59.7% | HS 578T breast 85.2% | NCI/ADR-RES ovarian 96.9%

O=C(NC(Cc1cn(Cc2ccccc2)cn1)C(=O)O)OCC1c2ccccc2-c2ccccc21 (centres undefined)
inactive: SN12C renal 108% | UO-31 renal 85.1% | TK-10 renal 105% | ACHN renal 104% | CAKI-1 renal 103% | A498 renal 102% | CCRF-CEM leukemia 111% | MOLT-4 leukemia 83.6% | SR leukemia 85.1% | RPMI-8226 leukemia 114% | OVCAR-8 ovarian 103% | OVCAR-5 ovarian 105% | OVCAR-4 ovarian 106% | SK-OV-3 ovarian 109% | IGROV1 ovarian 105% | OVCAR-3 ovarian 105% | HS 578T breast 98% | NCI/ADR-RES ovarian 104%

C/C(=N\Nc1cc(C)c2cc(C)ccc2n1)c1ccccn1
inactive: SN12C renal 14.8% | A498 renal 20.9% | SK-OV-3 ovarian 25.4% | HS 578T breast 45.9%
active: UO-31 renal -91% | TK-10 renal -22.2% | ACHN renal -100% | CAKI-1 renal -16.3% | CCRF-CEM leukemia -22% | MOLT-4 leukemia -17.2% | SR leukemia 0.29% | RPMI-8226 leukemia -33.4% | OVCAR-8 ovarian -60% | OVCAR-5 ovarian -33.3% | OVCAR-4 ovarian -83.1% | IGROV1 ovarian -35.9% | OVCAR-3 ovarian -40.6% | NCI/ADR-RES ovarian 1.12%

O=C1C=C(C(O)c2ccc(O)cc2)C(=O)c2ccccc21 (centres undefined)
inactive: SK-MEL-2 melanoma 109% | SN12C renal 107% | UO-31 renal 69.2% | TK-10 renal 103% | ACHN renal 92.7% | A498 renal 104% | MOLT-4 leukemia 84.8% | SR leukemia 87.7% | OVCAR-8 ovarian 104% | OVCAR-5 ovarian 99.7% | SK-OV-3 ovarian 85.8% | IGROV1 ovarian 86.3% | OVCAR-3 ovarian 96.2% | HS 578T breast 120% | NCI/ADR-RES ovarian 105%

COC(=O)c1cc(=O)nc(N/N=C/c2ccc(C)cc2)s1
inactive: SN12C renal 110% | UO-31 renal 86.4% | TK-10 renal 104% | ACHN renal 107% | CAKI-1 renal 102% | A498 renal 104% | CCRF-CEM leukemia 93% | MOLT-4 leukemia 92.6% | SR leukemia 94.8% | RPMI-8226 leukemia 89.9% | OVCAR-5 ovarian 101% | OVCAR-4 ovarian 96.9% | IGROV1 ovarian 105% | OVCAR-3 ovarian 120% | HS 578T breast 110% | NCI/ADR-RES ovarian 106%

COc1cc(-c2nc(-c3ccccc3)c(-c3ccccc3)[nH]2)cc(OC)c1O
inactive: ACHN renal 15.2% | A498 renal 82.8% | OVCAR-5 ovarian 75.3%
active: SK-MEL-2 melanoma -39.7% | SN12C renal 2.29% | UO-31 renal 5.85% | TK-10 renal 0.953% | CCRF-CEM leukemia -0.116% | MOLT-4 leukemia 4.88% | SR leukemia 4.48% | RPMI-8226 leukemia 0.561% | OVCAR-4 ovarian -36.5% | SK-OV-3 ovarian -0.937% | OVCAR-3 ovarian -80.9% | HS 578T breast 9.67%

COc1cc2c(cc1OC)C(=O)/C(=C/c1cc(-c3ccc4c(c3)OCO4)n[nH]1)C2
active: SN12C renal 6.08% | TK-10 renal -9.8% | ACHN renal -7.41% | SR leukemia -43.8% | RPMI-8226 leukemia -46.7% | OVCAR-3 ovarian -50.4% | NCI/ADR-RES ovarian -15%
inactive: SK-MEL-2 melanoma 81.3% | CAKI-1 renal 56.4% | A498 renal 25.8% | OVCAR-5 ovarian 37.9% | OVCAR-4 ovarian 14.4% | SK-OV-3 ovarian 33.6% | IGROV1 ovarian 52.7%
